In PMC11062922 (Nature Chemical Biology, 2023) one finds potency estimated from few doses data, which are given here for 6 compounds.

Where two headings read alike, the source gives them in different places.

In one assay the test system is CDC7. Also on record: species or system human, MV4-11 + K-562 + COLO205 + SK-N-BE2 + OVCAR-8. As to conditions: read-out: apparent Kd, compound concentrations: 100 nM and 1000 nM (sheet 'Samples'), n = 1.
A further assay deals with CDK16. Also on record: species or system human, MV4-11 + K-562 + COLO205 + SK-N-BE2 + OVCAR-8. As to conditions: read-out: apparent Kd; compound concentrations:100 nM and 1000 nM (sheet 'Samples'); n = 1.
The next assay has as its system CDKL5. Also on record: species or system human, MV4-11 + K-562 + COLO205 + SK-N-BE2 + OVCAR-8. Conditions: read-out: apparent Kd; compound concentrations:100 nM and 1000 nM (sheet 'Samples'); n = 1.
The subject of the next assay is GSK3A. Details: species or system human, MV4-11 + K-562 + COLO205 + SK-N-BE2 + OVCAR-8. Conditions: read-out: apparent Kd; compound concentrations:100 nM and 1000 nM (sheet 'Samples'); n = 1.
For the next assay, the system named is GSK3B. Also on record: species or system human, MV4-11 + K-562 + COLO205 + SK-N-BE2 + OVCAR-8. Conditions: read-out: apparent Kd; compound concentrations:100 nM and 1000 nM (sheet 'Samples'); n = 1.
The test system of the next assay is CDC42. Details: species or system human, MV4-11 + K-562 + COLO205 + SK-N-BE2 + OVCAR-8. As to conditions: read-out: apparent Kd; compound concentrations:100 nM and 1000 nM (sheet 'Samples'); n = 1.
The subject of another assay is CSNK2A1;CSNK2A3. Details: species or system human, MV4-11 + K-562 + COLO205 + SK-N-BE2 + OVCAR-8. Conditions: read-out: apparent Kd; compound concentrations:100 nM and 1000 nM (sheet 'Samples'); n = 1.
Another assay relates to CSNK2A2. Also on record: species or system human, MV4-11 + K-562 + COLO205 + SK-N-BE2 + OVCAR-8. As to conditions: read-out: apparent Kd, n = 1.
The subject of a further assay is NQO2. Also on record: species or system human, MV4-11 + K-562 + COLO205 + SK-N-BE2 + OVCAR-8. As to conditions: read-out: apparent Kd; compound concentrations:100 nM and 1000 nM (sheet 'Samples'); n = 1.
The test system of another assay is PRKD2. Also on record: species or system human, MV4-11 + K-562 + COLO205 + SK-N-BE2 + OVCAR-8. Conditions: read-out: apparent Kd; compound concentrations:100 nM and 1000 nM (sheet 'Samples'); n = 1.
A further assay relates to PRKD3. Details: species or system human, MV4-11 + K-562 + COLO205 + SK-N-BE2 + OVCAR-8. As to conditions: read-out: apparent Kd; compound concentrations:100 nM and 1000 nM (sheet 'Samples'); n = 1.
The test system of the next assay is CDK17. Details: species or system human, MV4-11 + K-562 + COLO205 + SK-N-BE2 + OVCAR-8. Conditions: read-out: apparent Kd; compound concentrations:100 nM and 1000 nM (sheet 'Samples'); n = 1.
In the next assay the test system is CDK2. Also on record: species or system human, MV4-11 + K-562 + COLO205 + SK-N-BE2 + OVCAR-8. Conditions: read-out: apparent Kd, n = 1.
Another assay has as its system ERCC2. Details: species or system human, MV4-11 + K-562 + COLO205 + SK-N-BE2 + OVCAR-8. Conditions: read-out: apparent Kd; compound concentrations:100 nM and 1000 nM (sheet 'Samples'); n = 1.
In the next assay the test system is MYLK3. Details: species or system human, MV4-11 + K-562 + COLO205 + SK-N-BE2 + OVCAR-8. Conditions: read-out: apparent Kd; compound concentrations:100 nM and 1000 nM (sheet 'Samples'); n = 1.
The target of another assay is Q6ZSR9 (human, UniProt Q6ZSR9). Also on record: species or system MV4-11 + K-562 + COLO205 + SK-N-BE2 + OVCAR-8. Conditions: read-out: apparent Kd; compound concentrations:100 nM and 1000 nM (sheet 'Samples'); n = 1.
For a further assay, the system named is TTK. Details: species or system human, MV4-11 + K-562 + COLO205 + SK-N-BE2 + OVCAR-8. Conditions: read-out: apparent Kd; compound concentrations:100 nM and 1000 nM (sheet 'Samples'); n = 1.
The subject of the next assay is CDK6. Also on record: species or system human, MV4-11 + K-562 + COLO205 + SK-N-BE2 + OVCAR-8. Conditions: read-out: apparent Kd; compound concentrations: 100 nM and 1000 nM (sheet 'Samples'), CATDS: 0.29293356798223702; n = 1.
The test system of another assay is CLK1. Details: species or system human, MV4-11 + K-562 + COLO205 + SK-N-BE2 + OVCAR-8. Conditions: read-out: apparent Kd; compound concentrations: 100 nM and 1000 nM (sheet 'Samples'), CATDS: 0.173131615518303; n = 1.
In the next assay the test system is CLK4. Details: species or system human, MV4-11 + K-562 + COLO205 + SK-N-BE2 + OVCAR-8. As to conditions: read-out: apparent Kd; compound concentrations: 100 nM and 1000 nM (sheet 'Samples'), CATDS: 0.128777290310437; n = 1.
The subject of another assay is CSNK1A1. Also on record: species or system human, MV4-11 + K-562 + COLO205 + SK-N-BE2 + OVCAR-8. Conditions: read-out: apparent Kd; compound concentrations: 100 nM and 1000 nM (sheet 'Samples'), CATDS: 0.113796385521925; n = 1.
A further assay concerns CSNK1D. Details: species or system human, MV4-11 + K-562 + COLO205 + SK-N-BE2 + OVCAR-8. Conditions: read-out: apparent Kd; compound concentrations: 100 nM and 1000 nM (sheet 'Samples'), CATDS: 0.110842785331434; n = 1.
The test system of a further assay is CSNK1E. Details: species or system human, MV4-11 + K-562 + COLO205 + SK-N-BE2 + OVCAR-8. As to conditions: read-out: apparent Kd; compound concentrations: 100 nM and 1000 nM (sheet 'Samples'), CATDS: 9.8087772288550895E-2; n = 1.
For the next assay, the system named is ILK. Details: species or system human, MV4-11 + K-562 + COLO205 + SK-N-BE2 + OVCAR-8. As to conditions: read-out: apparent Kd; compound concentrations: 100 nM and 1000 nM (sheet 'Samples'), CATDS: 8.2547383277030401E-2; n = 1.
For a further assay, the system named is NQO1. Also on record: species or system human, MV4-11 + K-562 + COLO205 + SK-N-BE2 + OVCAR-8. As to conditions: read-out: apparent Kd; compound concentrations: 100 nM and 1000 nM (sheet 'Samples'), CATDS: 9.0275127229000399E-2; n = 1.
Another assay deals with RIOK2. Also on record: species or system human, MV4-11 + K-562 + COLO205 + SK-N-BE2 + OVCAR-8. Conditions: read-out: apparent Kd; compound concentrations: 100 nM and 1000 nM (sheet 'Samples'), CATDS: 9.8590158992526697E-2; n = 1.
The test system of another assay is TP53RK. Details: species or system human, MV4-11 + K-562 + COLO205 + SK-N-BE2 + OVCAR-8. As to conditions: read-out: apparent Kd; compound concentrations: 100 nM and 1000 nM (sheet 'Samples'), CATDS: 7.7480450425825395E-2; n = 1.
[1] abbreviates: compound concentrations:100 nM and 1000 nM (sheet 'Samples').

Chain of Q6ZSR9 (Q6ZSR9 whole entry, looked up): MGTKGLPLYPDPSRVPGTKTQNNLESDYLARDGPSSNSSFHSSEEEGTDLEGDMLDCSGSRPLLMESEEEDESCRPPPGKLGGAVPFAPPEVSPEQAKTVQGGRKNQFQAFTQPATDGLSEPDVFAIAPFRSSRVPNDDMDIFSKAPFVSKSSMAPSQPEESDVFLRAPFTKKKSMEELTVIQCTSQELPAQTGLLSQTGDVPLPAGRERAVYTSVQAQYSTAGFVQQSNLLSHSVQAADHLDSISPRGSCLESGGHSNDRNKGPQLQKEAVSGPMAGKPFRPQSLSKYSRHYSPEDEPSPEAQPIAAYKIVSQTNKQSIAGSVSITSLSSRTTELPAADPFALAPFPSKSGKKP

With `NS(=O)(=O)c1cccc(-c2ccc3ncc(N4CCOCC4)nc3c2)c1` [GSK1535721A], the potency estimated from few doses with CDC7 (CATDS: 1) is 1940 nM.

As for `CN(C)CCCC(=O)Nc1n[nH]c2nnc(-c3ccccc3)cc12.Cl` [SB-627772-A], the potency estimated from few doses was 1840 nM in the assay on CDK16, 4.6 nM in the assay on CDKL5, 6.15 nM with GSK3A and 17.1 nM in the assay with GSK3B.

As for `Cc1cccc(-c2nc(Nc3cccc(C(N)=O)c3)c3ccccc3n2)n1` [GW876019X], the potency estimated from few doses with CDC42 was 2080 nM; in the assay with CSNK2A1;CSNK2A3, 1510 nM; in the assay on CSNK2A2 (setting [1]) it was 2230 nM; in the assay on NQO2, 1160 nM; in the assay with PRKD2, 739 nM; in the assay with PRKD3 it was 1510 nM.

As for `NS(=O)(=O)c1ccc(N/N=C2\C(=O)Nc3ccc(C(=O)NCc4ccncc4)cc32)cc1` [GSK300657X], the potency estimated from few doses in the assay on CDK16 is 486 nM; in the assay on CDK17, 957 nM; in the assay on CDK2 (setting [1]), 567 nM; in the assay on CSNK2A1;CSNK2A3 it was 1460 nM; in the assay on CSNK2A2 (setting [1]), 771 nM; in the assay with ERCC2, 2250 nM. Moreover, the potency estimated from few doses is 1620 nM in the assay on MYLK3, 2140 nM in the assay with Q6ZSR9 and 2100 nM in the assay on TTK.

For `Cl.NS(=O)(=O)c1ccc(N/N=C2\C(=O)Nc3cccc(CCc4ccncc4)c32)cc1` [GW352430A], the potency estimated from few doses is 936 nM in the assay on CDK2 (compound concentrations: 100 nM and 1000 nM (sheet 'Samples'), CATDS: 0.44900253923849898); 2160 nM in the assay with CDK6; 2070 nM with CSNK2A2 (compound concentrations: 100 nM and 1000 nM (sheet 'Samples'), CATDS: 0.29769898154006003).

Regarding `CCc1c(C)nc2sc3c(N)ncnc3c2c1C` [RO4493944-000], the potency estimated from few doses is 1870 nM with CDC7 (CATDS: 8.1877579079801296E-2); 453 nM in the assay with CLK1; 724 nM in the assay with CLK4; 903 nM in the assay with CSNK1A1; 949 nM with CSNK1D; 1220 nM in the assay with CSNK1E. In addition, the potency estimated from few doses in the assay on ILK was 1830 nM; in the assay with NQO1, 1460 nM; in the assay with RIOK2, 1200 nM; in the assay on TP53RK, 2190 nM.
